Reference: PubChem BioAssay (NCATS)
A number with no mark means an inactive call. Results filed as inconclusive are left out. Where a call stands in place of a potency, no number is given. The source made the active and inactive calls. Unless noted, the call rests on the fitted dose curve; in most records, active means well fitted curve in the direction sought with a large enough effect; inconclusive means small, poorly fitted or top-dose-only effect, or another doubt; inactive means no such curve, though single readings can be large; an effect the other way counts as inactive or inconclusive.

Legend:
[1] = molecular target: Lysosomal acid glucosylceramidase (Homo sapiens) (UniProt P04062); experiment: Glucocerebrosidase-p2 (AID 348; in the data active means potency below about 10 µM; further: potency means the concentration at half of the fitted maximal effect); conditions: purified GBA, blue fluorogenic substrate, 40 min
How it was run: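 Normal human glucocerebrosidase (0.2 nM) with blue fluorogenic substrate (80 uM final) in citrate/phosphate pH 5.9 with 10mM sodium taurocholate, 0.01% tween-20; 40 min RT, NaOH/glycine stop; fluorescence Ex 365/Em 440; AC50 from a titration from 0.6 nM upwards.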

[2] = molecular target: Cytochrome P450 1A2 (Homo sapiens) (UniProt P05177); experiment: p450-cyp1a2 (AID 410; calls by dose curve; further: potency means the concentration at half of the fitted maximal effect)
Chain of Cytochrome P450 1A2 (Homo sapiens) (P05177 whole entry, looked up): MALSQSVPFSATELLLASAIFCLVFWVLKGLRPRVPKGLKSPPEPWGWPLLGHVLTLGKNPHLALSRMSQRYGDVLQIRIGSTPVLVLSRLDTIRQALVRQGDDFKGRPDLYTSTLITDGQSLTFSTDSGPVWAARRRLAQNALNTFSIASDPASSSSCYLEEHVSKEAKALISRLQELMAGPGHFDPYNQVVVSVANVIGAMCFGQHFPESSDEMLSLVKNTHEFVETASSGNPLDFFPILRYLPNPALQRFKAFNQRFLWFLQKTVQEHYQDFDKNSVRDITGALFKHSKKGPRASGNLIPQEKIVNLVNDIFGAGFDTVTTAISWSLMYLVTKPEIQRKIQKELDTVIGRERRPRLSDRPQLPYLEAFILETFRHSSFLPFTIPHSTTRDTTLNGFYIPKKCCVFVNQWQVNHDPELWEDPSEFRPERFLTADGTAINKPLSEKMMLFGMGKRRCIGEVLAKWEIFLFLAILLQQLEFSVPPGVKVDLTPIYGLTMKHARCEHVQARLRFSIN
How it was run: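 Read-out is luminescence from luciferin produced by CYP1A2 demethylation of Luciferin-ME (100uM, at Km). Detection reagent stopped the 60 min NADPH-dependent reaction; signals were normalized to 57 uM furafylline.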

[3] = NFAT Signaling Pathway (AID 444; active means well fitted curve in either direction with a large enough effect, not every such curve was filed as active;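 further: carbachol stimulus at about its EC50 of 1 µM final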); conditions: Jurkat NFAT-bla M1, carbachol, beta-lactamase ratio, 5 h; at 7.69 µM (top of the series) unless noted
How it was run: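 Jurkat cells with NFAT-driven β-lactamase reporter and co-expressed M1 receptor, stimulated with carbachol (final 1 uM, ~EC50), compound titration, 5 h at 37 °C. CCF4 loaded 1 h at RT; 460/530 nm ratio gave %activity and AC50.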

[4] = Stat Signaling Pathway (AID 446; active means well fitted curve in either direction with a large enough effect, not every such curve was filed as active;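 further: ME-180 cervical cancer cells given 40 pM IL-6 alongside compound; SIE-controlled beta-lactamase reporter measured as 460/530 nm FRET emission ratio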)
How it was run: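 Overnight-plated ME-180 cells bearing a STAT Inducible Element beta-lactamase reporter; 5 h co-exposure to compound and 40 pM IL-6; values normalized to 300 pM IL-6 and 125 nM JAK inhibitor controls.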

[5] = molecular target: Glucocorticoid receptor (Homo sapiens) (UniProt P04150); experiment: GR-GFP Redistribution (AID 450;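 active means compounds whose dose series gives a full or clear partial fitted curve of increased nuclear translocation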; further: potency means the concentration at half of the fitted maximal effect); conditions: U2OS GR-GFP nuclear translocation, laser cytometry, 2 h
Chain of Glucocorticoid receptor (Homo sapiens) (P04150 whole entry, looked up, the tested form may be a part): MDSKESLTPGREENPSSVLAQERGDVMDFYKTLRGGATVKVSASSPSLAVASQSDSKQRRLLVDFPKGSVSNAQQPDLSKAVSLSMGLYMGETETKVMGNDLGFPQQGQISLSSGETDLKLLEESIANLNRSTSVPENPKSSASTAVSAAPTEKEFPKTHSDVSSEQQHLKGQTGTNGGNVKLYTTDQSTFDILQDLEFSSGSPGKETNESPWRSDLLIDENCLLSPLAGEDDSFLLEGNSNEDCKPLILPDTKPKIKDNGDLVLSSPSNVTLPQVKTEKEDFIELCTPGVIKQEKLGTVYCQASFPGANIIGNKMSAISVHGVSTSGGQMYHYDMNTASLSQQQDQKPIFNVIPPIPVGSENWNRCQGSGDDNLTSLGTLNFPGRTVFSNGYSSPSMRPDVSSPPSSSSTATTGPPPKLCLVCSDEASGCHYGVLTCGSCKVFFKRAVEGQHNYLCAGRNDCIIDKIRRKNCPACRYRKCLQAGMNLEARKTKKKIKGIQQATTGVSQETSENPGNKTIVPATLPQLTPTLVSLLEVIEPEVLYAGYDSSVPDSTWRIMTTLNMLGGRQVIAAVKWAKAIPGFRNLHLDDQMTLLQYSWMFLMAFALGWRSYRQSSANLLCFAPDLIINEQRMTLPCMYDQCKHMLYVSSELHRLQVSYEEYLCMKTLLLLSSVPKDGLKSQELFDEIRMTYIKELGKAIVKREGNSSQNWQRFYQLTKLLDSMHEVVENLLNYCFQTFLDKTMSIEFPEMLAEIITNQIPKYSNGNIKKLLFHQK

[6] = molecular target: Glucocorticoid receptor (Homo sapiens) (UniProt P04150); experiment: GR-EFC Redistribution (AID 451; calls by dose curve; further: potency means the concentration at half of the fitted maximal effect); conditions: CHO-K1 GR-EFC translocation, beta-gal luminescence, 2 h
How it was run: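 CHO-K1 cells expressing nuclear EA and GR-ED fragments of b-gal; compounds titrated up to 46 uM final, 2 h at 37 C. GR nuclear translocation read as complemented b-gal luminescence after 1 h RT detection.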

[7] = molecular target: Mitogen-activated protein kinase 10 (Mus musculus) (UniProt Q61831); experiment: JNK3 AlphaScreen Assay (AID 530; active means well fitted curve in either direction with a large enough effect, not every such curve was filed as active;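 further: kinase came from lysate of stimulated human HepG2 cells; signal reports phosphorylation of biotinylated GST-cJun 1-79 at Ser73 with 10 µM ATP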)
How it was run: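 HepG2 lysate (IL-1b/TNFa pre-activated) + biotin-GST-cJun 1-79 + anti-pSer73 cJun; cpd titration, 15 min RT; ATP 10 uM start; Tris pH 7.6, MgCl2, DTT, vanadate; beads in EDTA buffer; AlphaScreen.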

[8] = molecular target: 3',5'-cyclic-AMP phosphodiesterase 4B (Homo sapiens) (UniProt Q07343); experiment: qHTS Assay for Inhibitors of PDE-IV (AID 607; active means well fitted activation curve with a large enough effect in the main read-out, with a control signal flat, not every such curve was filed as active)
How it was run: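 Live HEK293 cells with a modified cyclic nucleotide-gated (CNG) channel report intracellular cAMP via membrane-potential dye fluorescence (ex 535/em 590 nm). Endogenous PDE-IV was targeted. Compounds were tested at up to 22.9 uM final; RO 20-1724 100 uM served as control.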

[9] = molecular target: Cytochrome P450 2C9 (Homo sapiens) (UniProt P11712); experiment: qHTS Assay for Inhibitors and Substrates of Cytochrome P450 2C9 (AID 883); further: nearly all actives have a fitted effect of over 60% in size; further: potency means the concentration at half of the fitted maximal effect
Chain of Cytochrome P450 2C9 (Homo sapiens) (P11712 whole entry, looked up): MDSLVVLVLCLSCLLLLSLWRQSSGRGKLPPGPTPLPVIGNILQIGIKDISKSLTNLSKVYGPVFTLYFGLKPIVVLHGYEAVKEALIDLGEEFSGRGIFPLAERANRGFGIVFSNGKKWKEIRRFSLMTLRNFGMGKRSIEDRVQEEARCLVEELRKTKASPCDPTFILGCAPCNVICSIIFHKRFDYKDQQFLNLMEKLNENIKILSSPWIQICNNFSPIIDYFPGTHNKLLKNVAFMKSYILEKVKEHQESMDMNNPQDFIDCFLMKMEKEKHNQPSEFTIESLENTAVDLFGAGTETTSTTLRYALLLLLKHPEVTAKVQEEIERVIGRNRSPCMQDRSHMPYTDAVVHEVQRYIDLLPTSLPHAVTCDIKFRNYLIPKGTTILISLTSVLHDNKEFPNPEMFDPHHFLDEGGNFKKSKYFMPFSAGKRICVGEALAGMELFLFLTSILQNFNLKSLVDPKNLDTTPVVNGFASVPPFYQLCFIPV
How it was run: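 10nM CYP2C9 + 100uM Luciferin-H (=KM), 25mM KPO4; cpd 10 min 37C; NADPH regen, 60 min 37C; stop/detect with P450 Glo-Buffer 20 min; luminescence. Norm. to 57uM sulphaphenazole as full inhibition.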

[10] = molecular target: Cytochrome P450 3A4 (Homo sapiens) (UniProt P08684); experiment: qHTS Assay for Inhibitors and Substrates of Cytochrome P450 3A4 (AID 884); further: potency means the concentration at half of the fitted maximal effect; nearly all actives have a fitted effect of over 50% in size
Chain of Cytochrome P450 3A4 (Homo sapiens) (P08684 whole entry, looked up): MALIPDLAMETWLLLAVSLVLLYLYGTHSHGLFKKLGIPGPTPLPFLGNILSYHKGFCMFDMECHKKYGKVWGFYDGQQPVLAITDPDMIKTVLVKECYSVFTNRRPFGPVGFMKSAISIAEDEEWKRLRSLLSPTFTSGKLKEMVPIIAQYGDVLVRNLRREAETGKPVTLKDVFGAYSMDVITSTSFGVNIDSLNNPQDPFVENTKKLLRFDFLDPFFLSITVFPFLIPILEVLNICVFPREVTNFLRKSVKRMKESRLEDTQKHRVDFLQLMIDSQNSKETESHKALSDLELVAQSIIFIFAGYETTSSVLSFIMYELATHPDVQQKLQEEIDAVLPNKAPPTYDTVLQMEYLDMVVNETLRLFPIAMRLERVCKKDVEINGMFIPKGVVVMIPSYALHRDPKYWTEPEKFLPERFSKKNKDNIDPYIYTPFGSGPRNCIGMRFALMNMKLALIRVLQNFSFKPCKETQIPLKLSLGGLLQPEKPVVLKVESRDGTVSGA
How it was run: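 Luminescent readout of luciferin produced by CYP3A4 (20 nM) dealkylation of Luciferin-PPXE, 25 uM (its KM). NADPH-driven reaction ran 60 min at RT after 10 min compound preincubation; data scaled to 57 uM ketoconazole as 100% inhibition.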

[11] = molecular target: Cytochrome P450 3A4 (Homo sapiens) (UniProt P08684); experiment: qHTS Assay for Activators of Cytochrome P450 3A4 (AID 885); further: nearly all actives have a fitted effect of over 65% in size
How it was run: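 Using 20nM recombinant human CYP3A4 in potassium phosphate (200mM), substrate Luciferin-PPXE at 25uM, luminescent luciferin detection followed a 60-min RT NADPH reaction; data scaled to 57 uM ketoconazole.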

[12] = molecular target: Rap guanine nucleotide exchange factor 3 (Homo sapiens) (UniProt O95398); experiment: Confirmatory qHTS for antagonist of cAMP-regulated guanine nucleotide exchange factor 3 (EPAC1) (AID 1645880); conditions: EPAC1 Rap1B-BODIPY-GDP exchange, fluorescence; activity, negative = inhibition: at 115 µM (top of the series); further: nearly all actives have a fitted effect of over 55% in size; further: potency means the concentration at half of the fitted maximal effect
Chain of Rap guanine nucleotide exchange factor 3 (Homo sapiens) (O95398 whole entry, looked up): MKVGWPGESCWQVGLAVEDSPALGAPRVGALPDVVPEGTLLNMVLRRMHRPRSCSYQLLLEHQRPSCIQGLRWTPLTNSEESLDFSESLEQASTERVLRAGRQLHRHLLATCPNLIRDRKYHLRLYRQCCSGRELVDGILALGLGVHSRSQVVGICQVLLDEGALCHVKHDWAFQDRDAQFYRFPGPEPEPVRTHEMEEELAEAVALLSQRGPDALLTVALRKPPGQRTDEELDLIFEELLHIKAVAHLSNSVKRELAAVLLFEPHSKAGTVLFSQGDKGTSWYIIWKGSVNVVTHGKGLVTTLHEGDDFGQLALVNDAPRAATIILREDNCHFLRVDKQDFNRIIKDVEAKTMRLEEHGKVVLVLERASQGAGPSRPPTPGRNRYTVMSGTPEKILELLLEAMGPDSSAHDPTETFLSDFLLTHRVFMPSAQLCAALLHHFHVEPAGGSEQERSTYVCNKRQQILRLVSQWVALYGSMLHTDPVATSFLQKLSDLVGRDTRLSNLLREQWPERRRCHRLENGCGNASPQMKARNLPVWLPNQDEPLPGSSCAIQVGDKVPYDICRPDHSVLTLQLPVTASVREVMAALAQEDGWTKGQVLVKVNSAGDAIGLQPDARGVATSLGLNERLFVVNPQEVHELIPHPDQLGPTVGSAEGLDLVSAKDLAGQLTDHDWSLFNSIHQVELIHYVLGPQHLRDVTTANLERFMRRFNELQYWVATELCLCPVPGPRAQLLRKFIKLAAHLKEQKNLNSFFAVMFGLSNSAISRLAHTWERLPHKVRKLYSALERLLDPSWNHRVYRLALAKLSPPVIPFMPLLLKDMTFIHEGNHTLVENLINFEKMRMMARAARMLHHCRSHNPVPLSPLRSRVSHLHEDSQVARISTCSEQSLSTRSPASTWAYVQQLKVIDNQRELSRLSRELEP
How it was run: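 Released BODIPY-GDP fluoresces less than Rap1-bound BODIPY-GDP; the signal is followed at 480/540 nm at 5-min intervals over 30 min, after 5 min at room temperature. Reactions contain 100 nM EPAC1, 250 nM RAP1B-BODIPY-GDP and 50 uM GDP; results are normalized to ATA and DMSO.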

[13] = molecular target: Rap guanine nucleotide exchange factor 4 (Homo sapiens) (UniProt Q8WZA2); experiment: Confirmatory qHTS for antagonist of cAMP-regulated guanine nucleotide exchange factor 4 (EPAC2) (AID 1645885); further: nearly all actives have a fitted effect of over 25% in size; further: potency means the concentration at half of the fitted maximal effect
Chain of Rap guanine nucleotide exchange factor 4 (Homo sapiens) (Q8WZA2 whole entry, looked up): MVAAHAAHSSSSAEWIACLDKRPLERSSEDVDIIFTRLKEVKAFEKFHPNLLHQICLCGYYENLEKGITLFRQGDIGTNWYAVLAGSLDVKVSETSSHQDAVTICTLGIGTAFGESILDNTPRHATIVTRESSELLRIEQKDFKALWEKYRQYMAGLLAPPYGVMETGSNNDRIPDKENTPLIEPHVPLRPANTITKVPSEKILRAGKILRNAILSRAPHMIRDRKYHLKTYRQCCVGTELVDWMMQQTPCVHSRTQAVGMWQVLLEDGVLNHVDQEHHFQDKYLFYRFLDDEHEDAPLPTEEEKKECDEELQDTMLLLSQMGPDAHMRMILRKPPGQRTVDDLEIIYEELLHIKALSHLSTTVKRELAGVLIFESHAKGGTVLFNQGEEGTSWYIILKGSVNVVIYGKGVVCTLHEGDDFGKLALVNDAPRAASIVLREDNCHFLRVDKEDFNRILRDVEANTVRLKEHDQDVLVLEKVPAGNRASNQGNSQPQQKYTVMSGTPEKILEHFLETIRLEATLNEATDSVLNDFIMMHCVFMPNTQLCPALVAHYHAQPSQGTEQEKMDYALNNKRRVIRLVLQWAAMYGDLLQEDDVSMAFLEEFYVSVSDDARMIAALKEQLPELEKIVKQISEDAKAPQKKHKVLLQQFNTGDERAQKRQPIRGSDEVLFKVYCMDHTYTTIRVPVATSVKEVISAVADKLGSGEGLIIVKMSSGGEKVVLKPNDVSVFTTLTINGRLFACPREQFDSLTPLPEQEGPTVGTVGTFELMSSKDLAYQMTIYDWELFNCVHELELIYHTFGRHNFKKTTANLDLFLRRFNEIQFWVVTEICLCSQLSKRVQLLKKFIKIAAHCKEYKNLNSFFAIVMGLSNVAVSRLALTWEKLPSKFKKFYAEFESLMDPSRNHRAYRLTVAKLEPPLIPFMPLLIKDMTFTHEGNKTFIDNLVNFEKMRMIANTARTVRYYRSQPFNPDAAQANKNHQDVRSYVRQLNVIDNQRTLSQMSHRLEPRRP

[14] = AP1 Signaling Pathway (AID 357; active means well fitted curve in either direction with a large enough effect, not every such curve was filed as active); conditions: ME-180 (cervical carcinoma) AP-1-bla reporter, EGF-induced, beta-lactamase ratio, 5 h; at 7.69 µM (top of the series) unless noted
How it was run: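 In this screen, ME-180 cells in Opti-MEM with 0.5% dialyzed FBS received EC50 EGF and compound titrations for 5 h. AP-1 reporter beta-lactamase was detected via CCF4 ratio, giving AC50 for positive and negative modulators.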

[15] = molecular target: Cytochrome P450 2C19 (Homo sapiens) (UniProt P33261); experiment: qHTS Assay for Inhibitors and Substrates of Cytochrome P450 2C19 (AID 899); further: potency means the concentration at half of the fitted maximal effect; nearly all actives have a fitted effect of over 60% in size
How it was run: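 Luminescent read-out of luciferin formed from Luciferin-H EGE (10uM, equal to KM). Enzyme 5nM in 50mM KPO4; compound added, 10 min at 37C, then NADPH regenerating system for 60 min at 37C. Full inhibition defined by 57uM ketoconazole.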

[16] = molecular target: Rap guanine nucleotide exchange factor 3 (Homo sapiens) (UniProt O95398); experiment: Counterscreen qHTS for antagonist of cAMP-regulated guanine nucleotide exchange factor 3 (EPAC1) (AID 1645888)
How it was run: (§1)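 Rap1B–BODIPY-GDP (250 nM) with 50 uM GDP; compounds pin-transferred to 9.74 nM–152 uM final (activator) or from 7.32 nM upwards (inhibitor). Fluorescence Ex/Em 480/540 nm read at 5 and 30 min, then after adding cAMP or buffer, at room temperature.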

[17] = molecular target: Tumor susceptibility gene 101 protein (Homo sapiens) (UniProt Q99816); experiment: qHTS Assay for Iinhibitors of HIV-1 Budding by Blocking the Interaction of PTAP/TSG101: Hit Validation (AID 651600); further: nearly all actives have a fitted effect of over 70% in size; further: potency means the concentration at half of the fitted maximal effect
Chain of Tumor susceptibility gene 101 protein (Homo sapiens) (Q99816 whole entry, looked up, the tested form may be a part): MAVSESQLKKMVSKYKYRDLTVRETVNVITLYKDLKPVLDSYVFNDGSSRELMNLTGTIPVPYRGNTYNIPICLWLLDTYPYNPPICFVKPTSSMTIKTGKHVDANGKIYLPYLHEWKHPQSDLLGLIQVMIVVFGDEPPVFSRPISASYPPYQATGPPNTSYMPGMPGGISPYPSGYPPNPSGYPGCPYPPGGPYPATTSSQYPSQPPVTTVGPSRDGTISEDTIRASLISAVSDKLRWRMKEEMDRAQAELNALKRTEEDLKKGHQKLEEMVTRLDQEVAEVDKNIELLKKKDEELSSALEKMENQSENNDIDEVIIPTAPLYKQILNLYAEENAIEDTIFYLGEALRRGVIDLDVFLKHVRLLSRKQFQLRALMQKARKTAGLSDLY
How it was run: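 FITC-PTAP peptide (50 nM final) binding to Tsg101 binding domain (10 uM final) was measured by polarization after 20 min at r.t. with compounds, in 10 mM HEPES pH 7.5 buffer with 0.15 M NaCl and 0.01% Tween 20.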

[18] = molecular target: Rap guanine nucleotide exchange factor 3 (Homo sapiens) (UniProt O95398); experiment: Counterscreen qHTS for agonist of cAMP-regulated guanine nucleotide exchange factor 3 (EPAC1) (AID 1645889); further: nearly all actives have a fitted effect of over 40% in size; further: potency means the concentration at half of the fitted maximal effect
How it was run: as §1

COc1cccc(Nc2ncc3nc(-c4ccc(F)cc4)c(=O)n(CCC#N)c3n2)c1
Potency [1]: > 11.4 µM | Potency [2]: 3.98 µM (active) | activity change, negative = inhibition [3]: -6.29% | outcome [4]: inactive | Potency [5]: > 9.22 µM | Potency [6]: > 46 µM | Potency [7]: inactive | Potency [8]: inactive | Potency [9]: inactive | Potency [10]: 3.16 µM (active) | outcome [11]: inactive | Potency [12]: inactive | Potency [13]: inactive

Clc1ccccc1NN(Cc1ccncc1)c1ccccc1Cl
Potency [1]: > 11.4 µM | activity change, negative = inhibition [14]: -14.2% | Potency [2]: 5.01 µM (active) | outcome [4]: inactive | Potency [5]: > 46 µM | activity change, negative = inhibition [7]: 3.26% [at 11.4 µM] | Potency [8]: inactive | Potency [9]: 1.58 µM (active) | Potency [10]: 0.251 µM (active) | activity change, positive = activation [11]: -76.6% [at 11.4 µM] | Potency [15]: 1.26 µM (active) | Potency [12]: inactive | Potency [13]: 16.9 µM (active) | Potency [16]: inactive

COC(=O)c1ccccc1-c1c2ccc(=N)cc-2oc2cc(N)ccc12
Potency [12]: inactive | Potency [16]: inactive

O=C(OCCN1C(=O)c2cccc3c(N4CCOCC4)ccc(c23)C1=O)c1ccc(Cl)cc1Cl
Potency [17]: 4.61 µM (active) | Potency [12]: inactive | Potency [13]: inactive | activity change, negative = inhibition [16]: 68.2% [at 30.8 µM]

CCOc1ccc(C(=O)CCc2nc3ccccc3s2)cc1
Potency [12]: inactive | activity change, negative = inhibition [16]: -7.41% [at 30.8 µM]

Cc1ccc(-c2nc(S(=O)(=O)c3ccc(C)cc3)c(N3CCOCC3)o2)cc1
Potency [12]: inactive | Potency [16]: inactive

COC(=O)c1cc2ccccc2n1S(=O)(=O)c1ccccc1
Potency [12]: inactive | Potency [16]: inactive

Cc1c2ccccc2nc2c(F)c(NCCO)c(F)c(F)c12
Potency [17]: 8.19 µM (active) | Potency [12]: inactive | Potency [13]: inactive | Potency [16]: inactive

CCCCN1C(=O)/C(=C/C=C2/CC(C)(C)CN2C)SC1=S
Potency [12]: inactive | Potency [16]: inactive

CC(C)CCN1C(=O)c2cccc3c(N)ccc(c23)C1=O
Potency [17]: 16.3 µM (active) | Potency [12]: inactive | Potency [13]: inactive | activity change, negative = inhibition [16]: 154% [at 30.8 µM] | Potency [18]: 12.6 µM (active)

COc1cccc(/C(O)=C/c2nc3ccc(C(=O)NCCc4ccc(Cl)cc4)cc3[nH]c2=O)c1
Potency [17]: inactive | Potency [12]: inactive | Potency [13]: inactive | Potency [16]: inactive

Cn1c(N)c(C(=O)COC(=O)c2cc(-c3ccco3)nc3ccccc23)c(=O)n(C)c1=O
Potency [10]: 25.1 µM (active) | outcome [11]: inactive | Potency [12]: 47.8 µM (active) | Potency [13]: inactive | Potency [16]: inactive | Potency [18]: inactive

O=C1OC(c2ccccc2)(c2ccccc2)c2ccccc21
Potency [12]: inactive | activity change, negative = inhibition [16]: 2.72% [at 30.8 µM]
